Compound activity from PubChem BioAssay.
Sm TGR inh: S. mansoni TGR enzyme inhibition. Q962Y6. purified TGR, DTNB reduction, TNB absorbance 405 nm. Potency, µM (highest dose often 114 µM), for the others: at the top dose activity change, negative = inhibition, hits mostly inhibitors. 360,000 tested, 3% active; also: % is scaled to controls: 0 for no effect and ±100 for the full control effect; nearly all actives have a fitted effect of over 60% in size
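TGR 20 nM + NADPH 100 uM (dispensed conc.), cpd preinc 15 min RT; start with NADPH (500 uM addition) then DTNB (15 mM addition). Kinetic TNB absorbance, 405 nm filter. Four-parameter Hill fit across titration.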
SARS PLP yeast: blocks SARS-CoV papain-like protease in a yeast assay. 330,000 tested, 0.19% active. Potency, µM (doses to about 32.9 µM), without a hit: at the top dose activity, positive = growth rescue, hits mostly activators. S. cerevisiae expressing SARS-CoV PLpro, growth rescue; calls by dose curve; also: 0% is about no effect; nearly all actives have a fitted effect of over 55% in size
Pf growth 96h: inhibits malaria parasite growth, 96 h | P. falciparum luciferase reporter growth, 96 h | Potency, µM (series often up to 28.7 µM), inactives show at the top dose activity change, negative = inhibition, usual class: inhibitors | 320,000 tested, 6.9% active | AID 504834; also: % is scaled to controls: 0 for no effect and ±100 for the full control effect
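Two-generation exposure (96 h) targets delayed-death phenotype. Reporter parasites carrying integrated firefly luciferase, in red cells at 2% hematocrit and 0.05% parasitemia final, kept at 37 C, 5% CO2; luminescence loss indicates inhibition.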
AmpC no deterg: AmpC beta-lactamase inhibition without detergent | P00811 | AmpC nitrocefin hydrolysis, absorbance 480 nm, 0.0001% Triton | Potency, µM (highest dose often 57.1 µM), for inactives: at the highest dose activity change, negative = inhibition, actives largely listed as inhibitors | 330,000 tested, 0.52% active;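 also: plate controls were no compound for no effect and no enzyme for full effect; nearly all actives have a fitted effect of over 20% in size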
Target sequence (P00811 whole entry, looked up): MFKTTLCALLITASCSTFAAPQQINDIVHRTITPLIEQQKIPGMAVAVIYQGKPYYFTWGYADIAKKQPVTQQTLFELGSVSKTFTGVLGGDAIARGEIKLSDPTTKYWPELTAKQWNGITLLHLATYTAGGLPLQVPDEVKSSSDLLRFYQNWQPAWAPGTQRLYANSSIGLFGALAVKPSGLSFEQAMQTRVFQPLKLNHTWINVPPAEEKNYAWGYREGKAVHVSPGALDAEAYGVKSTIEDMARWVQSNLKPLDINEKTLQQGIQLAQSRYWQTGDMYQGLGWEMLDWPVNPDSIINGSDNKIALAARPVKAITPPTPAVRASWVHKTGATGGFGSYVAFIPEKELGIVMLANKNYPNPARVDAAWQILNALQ
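AmpC (5.3 nM in the dispensed reagent) in 20 mM phosphate pH 7.0 with 0.01% (detergent screen) or 0.0001% Triton X-100 was preincubated with compounds for 15 min at room temperature. Nitrocefin was then added from an 800 uM solution, and hydrolysis was followed at 480 nm.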
Pf growth 48h: inhibits P. falciparum growth in the first generation, 48 h. 310,000 tested, 5.9% active. Potency, µM (highest dose often 28.7 µM), for inactives: at the highest dose activity change, negative = inhibition, most hits filed as inhibitors. P. falciparum luciferase growth in erythrocytes, 48 h; also: % is scaled to controls: 0 for no effect and ±100 for the full control effect
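Here the parasites carry a stable luciferase gene and grow inside erythrocytes in Albumax-based RPMI medium with compound for one erythrocytic cycle. Activity is scored as loss of luminescent signal.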
AmpC inh detg: inhibitors of E. coli AmpC beta-lactamase with detergent | P00811 | 370,000 tested, 0.041% active | Potency, µM (series often up to 114 µM), without a hit: at the top dose activity change, negative = inhibition, hits mostly inhibitors | AmpC hydrolysis of nitrocefin, absorbance 480 nm, 0.01% Triton | AID 485294;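 also: 0% = no-compound wells and -100% = no-enzyme wells; nearly all actives have a fitted effect of over 25% in size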
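20 mM phosphate pH 7.0 + 0.01% (detergent screen) or 0.0001% Triton X-100; 5.3 nM AmpC reagent; cpd preinc 15 min RT; nitrocefin (800 uM stock) to start; A480 q20 s × 4 min; Activity was normalised to no-enzyme and no-compound control wells.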
* marks the source's active call; other numbers are inactive results; ? = inconclusive; / = no result given. An excerpt weighted towards active compounds, which were near 12% of everything screened. Unless noted, calls follow the shape of the dose curve; as a rule, active = well fitted curve in the direction sought with a large enough effect; inconclusive = small, poorly fitted or top-dose-only effect, or another doubt; inactive = no such curve, though single readings can be large; an effect the other way counts as inactive or inconclusive. Potency is read from the fitted curve at half-maximal effect.

SMILES	Sm TGR inh	SARS PLP yeast	Pf growth 96h	AmpC no deterg	Pf growth 48h	AmpC inh detg
CCc1cccc(C)c1NC(=O)CSc1nnc(C)o1	4%	0%	199%	-12%	4%	0%
COc1ccc(C(=O)NC(=S)N2CCCC2)cc1	-7%	0%	13µM*	-14%	25%	-4%
O=C(NCc1cccnc1)C1CC(=O)N(CCc2ccccc2)C1 (stereo not given)	84%	4%	-43%	-11%	/	-4%
Cc1cccc(C(=O)c2c(N)sc3c2CCCC3)c1	?	-37%	15µM*	-25%	?	-2%
O=C(O)/C=C/c1nc(-c2ccccc2)n2ccccc12	2.5µM*	-20%	42%	-22%	112%	-3%
COc1ccccc1N1CCN(C(=O)Cn2c(=O)n3nc(-c4cccc(C)c4)nc3c3ccccc32)CC1	3%	/	/	/	/	2%
O=C(CN1C(=O)NC2(CCCCC2)C1=O)Oc1ccc2c(C(F)(F)F)cc(=O)oc2c1	40µM*	3%	-10%	-27%	9%	?
COc1ccc(CNC/C=C/c2ccccc2)cc1	-2%	10%	-29%	-9%	13%	0%
CCOc1cc(C(=O)Nc2ccc3c(c2)n(C)c(=O)c(=O)n3C)cc(OCC)c1OCC	14%	/	/	/	/	24%
CSc1nnc(-c2ccco2)c(-c2ccco2)n1	1µM*	-3%	-3%	-21%	-29%	0%
NC(=S)N=Nc1c(O)n(Cc2ccccc2)c2ccccc12	-17%	5%	14%	-10%	?	0%
O=C(CSc1nc2c(c(=O)n1-c1ccccc1)SCC2)NCC1CCCO1 (stereo not given)	-2%	-2%	19%	-14%	-5%	5%
CCN(C(=O)Cn1nc(Cc2cccnc2)c2ccccc2c1=O)c1cc(C)ccc1C	4%	/	/	/	/	10%
COc1cccc(N2CC(NC(=O)c3cc(Cl)ccc3OC)CC2=O)c1 (stereo not given)	9%	/	/	/	/	2%
CCn1ncc(CNC(=O)CCCSc2nc(-c3ccco3)cc(C(F)(F)F)n2)c1C	40µM*	14%	?	206%	12µM*	0%
CSc1ncc(Cl)c(C(=O)Nc2nnc(SC)s2)n1	0%	-2%	14%	-15%	-4%	3%
C1CNC(C23CC4CC(CC(C4)C2)C3)=N1	26%	1%	-20%	-27%	7%	6%
COc1ccc2sc(-c3ccccc3OC)c(C#CCCO)c2c1	?	0%	?	31%	?	5%
O=C(Nc1ccc(-c2nc3cc(Cl)ccc3c(=O)o2)cc1)c1ccco1	9%	22%	?	-17%	5%	?
COc1ccc(/C=C/C(=O)Nc2ccc(OC)nc2)cc1	7%	-76%	?	-1%	?	-5%
COc1ccc(NC(=O)C(NC(=O)CC2NC(=O)NC2=O)c2ccccc2)cc1 (stereo not given)	-17%	16%	-14%	-7%	26%	?
O=C(NCc1cc(Br)cc(Br)c1OC(=O)c1ccccc1[N+](=O)[O-])c1ccccc1	-2%	-67%	5.2µM*	-32%	5%	7%
COc1ccc(Cl)cc1Nc1nc(N)c2ccccc2n1	6%	1%	?	-48%	9.3µM*	-18%
CCOC(=O)CN(C)C(=O)CCc1nnc(-c2ccsc2)o1	2%	1%	?	-43%	-24%	-1%
COc1ccc(CNCC(O)(c2ccc(Cl)cc2)c2ccc(Cl)cc2)cc1OC	-22%	2%	1.5µM*	37%	2.1µM*	5%
Cc1ccc(C)c(N(C)C(=O)CCNC(=O)Cn2cnc3ccccc3c2=O)c1	-7%	/	/	/	/	4%
